Molecules are shown by their SMILES. Results filed as inconclusive are left out. A call without a number means that no potency is given here. Activity calls are given as the source filed them. Calls come from the whole dose curve; as a rule, active = well fitted curve in either direction with a large enough effect; inconclusive = small, poorly fitted or top-dose-only effect; inactive = flat fitted curve, though single readings scatter.

This assay can be described thus: Total Fluorescence Confirmation Counterscreen for Inhibitors of the Interaction of Thyroid Hormone Receptor and Steroid Receptor Coregulator 2. To be noted: Texas Red total fluorescence, TRbeta/SRC2 FP artifact counterscreen; series mostly up to 92.2 µM. The source says: NIH Molecular Libraries Probe Production Network [MLPCN] NIH Chemical Genomics Center [NCGC] MLPCN Grant: DK058080 Assay Provider: R. Kip Guy, St. Jude Children's Research Hospital NCGC Assay Overview: Thyroid receptor (TR) regulates many homeostatic processes including basal metabolism, cardiovascular function, body weight, and lipid trafficking. TR modulators are potential therapeutics for obesity and hyperlipidemias but current thyroid analogs have undesirable side effects, particularly cardiac stimulation. To identify inhibitors that specifically prevent the interaction of TR with the steroid receptor coregulator 2 (SRC2), a fluorescence polarization assay was screened. This assay detects interaction of the ligand-binding domain of human TRbeta with a Texas Red labeled SRC2 peptide, corresponding to a 20 amino acid region of the nuclear receptor interaction domain (Arnold et al., 2006). Total fluorescence (555 nm excitation and 632 nm emission) was measured to identify potential fluorescent and light absorbing compounds. Such compounds may be artifacts that interfere with the fluorescence polarization assay. This assay is a confirmation assay for AID 1479. Arnold, L. A.; Estebanez-Perpina, E.; Togashi, M.; Shelat, A.; Ocasio, C. A.; McReynolds, A. C.; Nguyen, P.; Baxter, J. D.; Fletterick, R. J.; Webb, P.; Guy, R. K. A high-throughput screening method to identify small molecule inhibitors of thyroid hormone receptor coactivator binding. Sci STKE 2006, p 13.
NCGC Assay Protocol Summary: For screening, 5 uL/well 0.6 uM TRbeta and 20 nM SRC2 Texas Red in protein buffer (20mM Tris hydrochloride, 100mM NaCl, 10% glycerol, 1mM EDTA, 0.01% NP-40, 1mM DTT, 1uM T3 and 5% DMSO) was dispensed into black solid 1536-well plates (Grenier) using a solenoid-based dispenser. Following transfer of 23 nL compound or DMSO vehicle by a pin tool, the plates were centrifuged 15 s at 1000 RPM and incubated 5 hr at ambient temperature. The plates were read by an Envision (Perkin Elmer) to detect fluorescence polarization of SRC2 Texas Red (555 nm excitation and 632 nm emission). Data were normalized to unbound (all components except TRbeta) and bound SRC2 Texas Red controls. Total fluorescence (TF) was calculated as follows: TF = S + 2P where S and P are fluorescence readings in the parallel and perpendicular channels, respectively. In this assay, we provide % activity data for each concentration as well as potencies for the active compounds.
For the compound `O=C(O)[C@H]1CN(CCCP(=O)(O)O)CCN1`, the Potency result is “inactive”.

In the case of `COc1cc(C(c2c(C)[nH][nH]c2=O)c2c(C)[nH][nH]c2=O)ccc1OC(=O)c1cccc(C)c1`, the Potency entry was “inactive”. The entry for `COc1cc(C(c2c(C)[nH][nH]c2=O)c2c(C)[nH][nH]c2=O)ccc1OC(=O)c1ccccc1OC` is “inactive”. Under `CC(NC(=O)Nc1ccc(O)cc1)(C(F)(F)F)C(F)(F)F` stands “inactive”; under `COc1cc(/C=C(\C#N)C(=O)NCC2CCCO2)ccc1OCCC(C)C` (stereo not given), “inactive”; under `COc1ccc(CN2C(=O)Cc3c2nc(N)c2c(N)nc(N4CCCCC4)c(C#N)c32)cc1`, “inactive”. Under `Cc1nc2c3cc(F)ccc3n(Cc3ccccc3F)c2s1` stands “inactive”; under `CCOc1ccc(C2=Cc3cc(OC)c(OC)cc3C(=C(Cl)Cl)O2)cc1`, “inactive”. Regarding `COc1ccccc1Nc1cc2ccccc2c(=O)[nH]1`, the Potency result is “inactive”. Regarding `Cn1cc[nH]c1=S`, the Potency result is “inactive”.

Regarding `CCCc1nc2c(=O)n(C)c(=O)nc-2n(C)n1`, the Potency result is “inactive”. As for `COc1cc(NCCCC(C)N)c2ncccc2c1` (stereo not given), the Potency entry was “inactive”. Under `Cc1[nH][nH]c(=O)c1C(c1ccc(-c2ccc(Cl)c(Cl)c2)o1)c1c(C)[nH][nH]c1=O` stands “inactive”; under `CCCCOc1ccc(C(=O)CCN2CCCCC2)cc1`, “inactive”; under `Nc1c(C(=O)NCc2ccco2)c2nc3ccccc3nc2n1CCc1ccccc1`, “inactive”. Under `Cc1cccc(Cn2c(C(=O)OC(C)C)cc3c2ccn3C)c1` stands “inactive”. The entry for `Cn1c(NNC(=O)c2c(F)cccc2F)cc(=O)n(C)c1=O` is “inactive”; for `Cc1c(C#N)c(O)n(CCO)c(=O)c1N=Nc1ccc2c(c1)COC2=O` it is “inactive”. `CCC(NC(=O)Nc1ccc(O)cc1)(C(F)(F)F)C(F)(F)F`: the Potency entry was “inactive”. Under `CCc1ccc2c(c1)c1nc(C)sc1n2CC` stands “inactive”; under `COc1ccc(C(=O)Oc2ccc(C(c3c(C)[nH][nH]c3=O)c3c(C)[nH][nH]c3=O)cc2OC)cc1`, “inactive”. The entry for `Nc1cc(N)c(OCC(F)(F)F)cc1OCC(F)(F)F` is “inactive”; for `O=C(NNc1cc(N2CCOCC2)nc(N2CCOCC2)n1)c1ccc(Cl)c(Cl)c1` it is 39.8 µM [quencher] (active); for `C=CCSc1nnc2n(-c3ccccc3OC)c(=O)c3c4c(sc3n12)CCC4` it is “inactive”.

As for `Nc1cccnc1Sc1cc(Cl)c(Cl)cc1Cl`, the Potency result is “inactive”. The entry for `CCOC(=O)c1cnc2nc(NCc3ccc(OC)c(OC)c3)[nH]n2c1=O` is “inactive”; for `COc1cc(NC(C)CCCN)c2ncccc2c1` (stereo not given) it is “inactive”. The entry for `CCOc1cc(C(c2c(C)[nH][nH]c2=O)c2c(C)[nH][nH]c2=O)ccc1OS(=O)(=O)c1ccc(C)cc1` is “inactive”; for `COn1c2c(c3c4nonc4ccc31)CCCC2` it is “inactive”.

On to `CCCCOc1ccc(C(=O)CCN2CCOCC2)cc1`, for which the Potency entry was “inactive”. Take `COc1ccc(C(=O)/C=C/Nc2ccc(S(=O)(=O)Nc3ncccn3)cc2)cc1`: the Potency entry was “inactive”. As for `CC1(C)CC(=O)C(N=Nc2cccc(S(=O)(=O)N3CCOCC3)c2)=C(O)C1`, the Potency result was “inactive”. As for `CN(CCO)c1nc(N)c2c(N)nc3c(c2c1C#N)CC(=O)N3C1CCCC1`, the Potency result is “inactive”. Under `Nc1cnccc1C(=O)O` stands “inactive”. With `Cn1c(-c2ccc(=O)[nH]c2)nc2ccccc21`, the Potency result is “inactive”. Under `Nc1cc(-c2ccncc2)c[nH]c1=O` stands “inactive”. For `O=C(O)/C=C/C(=O)Nc1ccc(OC(F)(F)F)cc1Br`, the Potency result is “inactive”. The entry for `O=C(O)/C=C/C(=O)Nc1ccc(SC(F)(F)C(F)(F)C(F)(F)F)cc1` is “inactive”; for `O=C1CCCC(O)=C1N=Nc1cccc(S(=O)(=O)N2CCOCC2)c1` it is “inactive”. The entry for `CCC(CNc1cc(OC)cc2cccnc12)NC1CCCCC1` (stereo not given) is “inactive”.
